The supplement of paper PMC6555819

test system: LXRb homodimer (NR concentration 270 nM); test: PBM binding z-score (relative to random genomic background probes); higher = stronger binding; sequences stand for … in GC…GCGATTGACAGCGTAGAATGAAGG
How it was run: (§1)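 Binding buffer was PBS pH 7.4 with 2% milk, 0.02% Triton X-100, 1 mM DTT, 0.2 mg/mL BSA and 0.4 mg/ml salmon testes DNA. In it, ligand-free nuclear receptor dimers were incubated 1 h on custom Agilent 4×180K protein-binding microarrays carrying double-stranded probes. Antibodies against each partner (one per run) detected binding, and z-scores were calculated against random background probes after regression normalization of scanned fluorescence.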

Row | Sequence | PBM binding z-score
1 | CATACAGGGTCAGCAAGGCCAGAGTAGGGACGGC | -0.0671
2 | CCTACTGGGCCAAAAAAGTCATTGATGCCGATAA | -0.774
3 | CCAGACAGGTGGAAGGTAACTCAGTCTGGTACGC | -0.752
4 | GCTAGTTGGTCAGTAAAGGGTCACACACCGGTCG | 0.0328
5 | TCTTGTAGCTCAAGCAGGTTAAGAAAGCCTGAGT | -0.909
6 | ACTAGCAGGCCAAGGGTCACTAAAGATTAGTCCG | -0.174
7 | CCGACTGGGGCCAGGTTACCATAACGCACAGCCA | -0.749
8 | ATATGTAGGTTATCGGGTCATTCAATTTGCGCAT | 0.979
9 | CCTTTCGGGTCACTCCAGGTTATAGCATCGGAGT | 0.836
10 | ACAGACAGGTGAGTGAAGGTAACTCCGCTGGACG | -0.566
11 | TGTCAAAGTTCAACGGTAACGTAAGTATCCACAC | 1.33
12 | ATCTGTAGGTTAAGGGTCATTCAGGTTGGTTCGC | 1.72
13 | GGAAGGAGGGCAAAGTTGATAGCATCTGTCGACG | 1.01
14 | CGTCGAAGTTCAAGGTAACGTAACAGAAAGCAGC | -0.503
15 | AGTCAAAGTTCATCCAGGTAACGTAAGATATGCT | 1.6
16 | TAGCCTAGGTCATGGGCGAGTATACCACGCGAAC | -0.329
17 | CCAGACAGGTGAGAAGGTAACTAAGCCTCGATTA | -0.426
18 | CATACAGGGTCAGCTACGCCAGAGTAGGGACGGC | 0.562
19 | CATACAGGGTCAGCGAGGCCAGAGTAGGGACGGC | -0.0459
20 | AATACAGGGTCATCGCAGGCCAGAGTACGCACAG | 1.25

Row | Sequence | PBM binding z-score
21 | TCATATAGGAAATACAGGTGAAAGTCGGCATCTA | 0.00276
22 | TTACCAAGGTGGGCTGAGGTCGTTGATCCAACTC | -0.656
23 | CAAACTAGGTCACCGGAAGGTCAAACTCCGCATG | 1.82
24 | TAGCCTAGGTCAGATCGGACCAGTATACGCTATA | -0.138
25 | TCATATAGGTAAAAGGTGAAAGTCGGTGTGGTAA | 0.0331
26 | ACTATTCGTTGAGACGAGGGCAACCGATAGGTTG | 0.215
27 | TCGAGTAGGTTACCAATGGGCCATTCAGCTTTCT | -1.18
28 | TCGAGTAGGTTAGACGGGGCATTCAGCCAACATA | -0.523
29 | AGAATGAGGTTACTAAGATCAGGGAATTGCGGTC | -0.137
30 | CCGACTGAGGCAGAAAGGTTACCATACCATCCGG | -0.972
31 | GCAGACAGGTGAAACGCACGTAACTCAGGGTGGC | -0.898
32 | CCGACTGGGGCAGAAAGGTTACCATACCATCCGG | -1.04
33 | GCTCGGAGGAAAAGGTCAGAGCTTTGTCCGTAGA | -0.596
34 | AGAATGAGGTAAAGATCAGGGAAACAGAATACAT | -0.108
35 | CAGCCCAGGTCAGGGCCAGTATAGGAGGAACGTT | -0.951
36 | CGAACTAGGTCAGAACAGGACAGTGGAGGATGAT | -0.2
37 | CCTACTGGGCCATCAGGTCATTGATATCAACGTT | -0.271
38 | GTTTACGGGTCAAAGGTTATAGCATGAATAGAAT | 0.401
39 | TCAGACAGGTGAAGGTAACTCCGGTACGCAGTCG | -0.314
40 | TAGCCTAGGTCATGGGCCAGTATGCCACGCGAAC | -0.474

test system: PPARa:RXRa (NR concentration 270 nM, RXRa partner concentration 90 nM); test: as above
How it was run: as §1

Row | Sequence | PBM binding z-score
41 | CATACAGGGTCAGCAAGGCCAGAGTAGGGACGGC | 4.51
42 | CCTACTGGGCCAAAAAAGTCATTGATGCCGATAA | 0.404
43 | CCAGACAGGTGGAAGGTAACTCAGTCTGGTACGC | 0.13
44 | GCTAGTTGGTCAGTAAAGGGTCACACACCGGTCG | 3.36
45 | TCTTGTAGCTCAAGCAGGTTAAGAAAGCCTGAGT | 0.461
46 | ACTAGCAGGCCAAGGGTCACTAAAGATTAGTCCG | 4.34
47 | CCGACTGGGGCCAGGTTACCATAACGCACAGCCA | 0.188
48 | ATATGTAGGTTATCGGGTCATTCAATTTGCGCAT | 5.11
49 | CCTTTCGGGTCACTCCAGGTTATAGCATCGGAGT | 4.58
50 | ACAGACAGGTGAGTGAAGGTAACTCCGCTGGACG | 0.0372
51 | TGTCAAAGTTCAACGGTAACGTAAGTATCCACAC | 5.05
52 | ATCTGTAGGTTAAGGGTCATTCAGGTTGGTTCGC | 5.72
53 | GGAAGGAGGGCAAAGTTGATAGCATCTGTCGACG | 4.14
54 | CGTCGAAGTTCAAGGTAACGTAACAGAAAGCAGC | 2.51
55 | AGTCAAAGTTCATCCAGGTAACGTAAGATATGCT | 4.82
56 | TAGCCTAGGTCATGGGCGAGTATACCACGCGAAC | 4.15
57 | CCAGACAGGTGAGAAGGTAACTAAGCCTCGATTA | 0.532
58 | CATACAGGGTCAGCTACGCCAGAGTAGGGACGGC | 4.28
59 | CATACAGGGTCAGCGAGGCCAGAGTAGGGACGGC | 5
60 | AATACAGGGTCATCGCAGGCCAGAGTACGCACAG | 5.93

Row | Sequence | PBM binding z-score
61 | TCATATAGGAAATACAGGTGAAAGTCGGCATCTA | 1.6
62 | TTACCAAGGTGGGCTGAGGTCGTTGATCCAACTC | 0.97
63 | CAAACTAGGTCACCGGAAGGTCAAACTCCGCATG | 6.19
64 | TAGCCTAGGTCAGATCGGACCAGTATACGCTATA | 1.99
65 | TCATATAGGTAAAAGGTGAAAGTCGGTGTGGTAA | 5.57
66 | ACTATTCGTTGAGACGAGGGCAACCGATAGGTTG | 0.431
67 | TCGAGTAGGTTACCAATGGGCCATTCAGCTTTCT | 1.09
68 | TCGAGTAGGTTAGACGGGGCATTCAGCCAACATA | 0.783
69 | AGAATGAGGTTACTAAGATCAGGGAATTGCGGTC | 2.62
70 | CCGACTGAGGCAGAAAGGTTACCATACCATCCGG | 1.82
71 | GCAGACAGGTGAAACGCACGTAACTCAGGGTGGC | 0.511
72 | CCGACTGGGGCAGAAAGGTTACCATACCATCCGG | 2.03
73 | GCTCGGAGGAAAAGGTCAGAGCTTTGTCCGTAGA | 3.83
74 | AGAATGAGGTAAAGATCAGGGAAACAGAATACAT | 0.991
75 | CAGCCCAGGTCAGGGCCAGTATAGGAGGAACGTT | 2.27
76 | CGAACTAGGTCAGAACAGGACAGTGGAGGATGAT | 2.93
77 | CCTACTGGGCCATCAGGTCATTGATATCAACGTT | 2.79
78 | GTTTACGGGTCAAAGGTTATAGCATGAATAGAAT | 6.92
79 | TCAGACAGGTGAAGGTAACTCCGGTACGCAGTCG | 1.21
80 | TAGCCTAGGTCATGGGCCAGTATGCCACGCGAAC | 4.18
